# Hits are enriched below; roughly 4.1% of the tested compounds scored in any of these assays.
# TROY signal inh – TROY signaling inhibition. inhibition, % at 10 µM. AID 1347056. Q293 LMP1-TROYcd NF-kB luciferase reporter, 4 h. 360,000 tested, 0.98% active;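 active means compounds whose plate-normalised and pattern-corrected inhibition of the luciferase reporter signal at the single screening dose is 50% or more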
# Shn3 3UTR inh – reduces Shn3 3'UTR luciferase signal in osteoblasts; 360,000 tested, 0.52% active; inhibition, % at 12.5 µM; Clone20 osteoblast Shn3 3'UTR firefly luciferase, 24 h;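 active means mean inhibition of at least 75% with every replicate also reaching 75%; inconclusive means mean inhibition at least 75% but some replicate below; inactive means mean inhibition below 75%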;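 further: 0% = median of neutral control wells and 100% = pilot-screen positive control compound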
# TWEAK-Fn14 inh – TWEAK-Fn14 signaling inhibition; TWEAK-stimulated Fn14 reporter cells, luciferase luminescence, 8 h; inhibition, % at 10 µM; 360,000 tested, 2% active; in the data active means inhibition above about 50%
# EBV LMP1 NFkB – inhibitors of Epstein-Barr LMP1-induced NF-kappaB reporter | LMP1-induced NF-kappaB luciferase reporter cells, luminescence | 350,000 tested, 0.69% active | inhibition, % at 12.5 µM; in the data active means inhibition above about 41%; inconclusive means no clear call, values can overlap the other calls;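 further: 0% = neutral control wells and 100% = reference inhibitor control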
# MITF TRPM1 inh – inhibitors of MITF-driven TRPM1 promoter in melanoma cells; SK-MEL-5 TRPM1 promoter luciferase, 24 h; inhibition, % at 12.5 µM; 330,000 tested, 0.83% active;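 active means mean inhibition across replicates of 60% or more, whatever share of single replicates reaches that level; inconclusive means some that reach 60%, reason not given; inactive means mean inhibition across replicates below 60%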
# Peg3 prom inh – inhibitors of Peg3 promoter | HeLa PEG-Prom luciferase reporter, luminescence, overnight | inhibition, % at 20 µM | 360,000 tested, 1.7% active;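 active means inhibition of at least 50% at 20 µM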
# The depositor's hits bear a star; ? = inconclusive; · = no result given.
SMILES,TROY signal inh,Shn3 3UTR inh,TWEAK-Fn14 inh,EBV LMP1 NFkB,MITF TRPM1 inh,Peg3 prom inh
CN(c1ccccc1)S(=O)(=O)c1cccc(C(=O)NCCc2ccc(O)c(O)c2)c1,56*,31,39,5,35,-11
CCOC(=O)c1nn(-c2ccccc2)c(=O)cc1OCC(=O)Nc1ccccc1OCC,-7,-14,-9,-9,0,6
CC(C)c1ccc(/C=C/C(=O)NC(=S)NN2CCOCC2)cc1,5,-28,11,1,-1,-68
O=[N+]([O-])c1ccc(CS(=O)c2ccccc2)cc1 (centres undefined),0,2,10,8,-7,1
O=C(COC(=O)c1ccc[nH]c1=O)Nc1cc(S(=O)(=O)N2CCCCC2)ccc1Cl,9,1,-11,-8,8,3
O=C(O)C1CCCCN1C(=O)c1cc2c(s1)CCCCC2 (centres undefined),15,7,-7,-2,4,-12
COc1ccccc1C(=O)NCCn1cc(SCC(=O)NCC2CCCO2)c2ccccc21 (centres undefined),0,1,9,16,-2,8
CC(=O)NNc1ncnc2c1cnn2-c1ccc(C)cc1,14,-17,30,-13,-8,-63
COc1ccc(C2=CSC3=NCCN23)cc1F,54*,-6,-6,2,0,-3
C/C(=N\Nc1ncc(Cl)cc1Cl)c1ccccn1,0,86*,92*,85*,95*,71*
CC(=O)N1c2ccccc2Oc2cc3ccccc3cc21,-32,-73,-37,-24,-34,-239
COc1ccc(NS(=O)(=O)c2ccc(O)c(C(=O)OCC(=O)NC(C)C3CC4CCC3C4)c2)cc1 (centres undefined),-23,-8,13,-9,-3,1
CCC1CCCCN1CCCNC(=O)C1CCN(Cc2nc(-c3ccc(Cl)cc3)oc2C)CC1 (centres undefined),-51,-12,-2,-68,100*,80*
CN(C)c1ccc(-c2ccnc3c2CC(C)(C(=O)NCc2cccc(Cl)c2)O3)cc1 (centres undefined),-6,-12,2,·,·,14
O=C(Nc1nc(-c2ccccc2)cs1)C1CCCN(S(=O)(=O)c2ccccc2)C1 (centres undefined),46,55,88*,22,52,46
C=CCN(CC(=O)NC1CCCC1)C(=O)C(=O)Nc1ccc2c(c1)OCCO2,-3,2,1,-8,8,19
Cc1cccc(N2NC(=O)/C(=C/c3ccc(-c4ccc(Cl)c(C(=O)O)c4)o3)C2=O)c1,12,-15,6,2,9,2
CC(C)(CC(=O)N1CCN(c2ccc(Cl)cc2)CC1)CC1=NS(=O)(=O)c2ccccc2N1,39,66,54*,-68,25,39
OCCCNc1ncnc2sc(-c3ccccc3)cc12,-7,1,12,4,0,-14
CN=C1S/C(=C\c2cc(C)n(-c3ccccc3F)c2C)C(=O)N1C,80*,1,82*,1,-15,-60
Nc1ccc(-c2nc3ccccc3[nH]2)cc1,-24,-70,15,-6,-6,-244
N/C(=N\c1nc2ccccc2o1)NC(=O)/C=C/c1ccccc1,40,22,55*,13,-14,-44
Cc1nc(N2CCOCC2)nc(N2CCCCC2C)c1[N+](=O)[O-] (centres undefined),7,12,-6,7,-19,19
C=CSc1sc(Cl)c(N2CCOCC2)c1[N+](=O)[O-],-3,-59,4,6,-23,21
CN(C(=O)CN1C(=O)c2ccccc2S1(=O)=O)C1CCCCC1,75*,12,70*,6,-1,-34
SMILES,TROY signal inh,Shn3 3UTR inh,TWEAK-Fn14 inh,EBV LMP1 NFkB,MITF TRPM1 inh,Peg3 prom inh
Cc1c(C(=O)Nc2c(C)n(C)n(-c3ccccc3)c2=O)oc2ccc(Cl)cc12,-12,2,-11,3,7,27
COc1cc(NC(=O)COc2cc(O)c3c(c2)OC(C)(C)CC3=O)cc(OC)c1OC,48,86*,78*,20,72*,16
FC(F)(F)c1nc2ccccc2n2c(-c3ccc(Cl)cc3Cl)nnc12,11,3,-2,-4,4,30
CC(C)=CC(O)C/C(C)=C/COc1ccc2ccc(=O)oc2c1 (centres undefined),8,17,83*,9,56,94*
Cc1ccc(-n2nnnc2C(Cl)(Cl)c2nnnn2-c2ccc(C)cc2)cc1,60*,82,-30,-5,30,25
CC(=O)Nc1ccc(CNc2nc(NCC3CC3)nc3ccsc23)cc1,-19,-8,-3,·,·,8
O=C(COC(=O)c1ccccc1)NCCCCc1ccccc1,-32,15,15,-1,·,-4
CCOC(=O)c1c(CSc2ccc(CC)cc2)oc2ccc(O)c(CN(C)C)c12,26,90*,28,-15,45,98*
O=C(Cc1cccs1)NCCSc1c(-c2ccc(Cl)cc2)[nH]c2ccccc12,51*,34,81*,3,·,42
O=C(N/N=C/c1coc2ccc(Cl)cc2c1=O)c1ccc(O)cc1,25,18,70*,-4,13,16
O=C(NCc1ccc(F)cc1)c1cc(C2CCCCN2C(=O)OCCF)on1 (centres undefined),-7,-7,-20,·,·,6
Cc1cc(/C=C(\C#N)C(=O)Nc2ccccc2)c(C)n1-c1cccnc1,-21,-17,-8,-34,-55,-258
CCOc1c(Cl)cc(CNc2ccc(S(N)(=O)=O)cc2)cc1OC,17,9,-2,5,-5,20
O=C(NCc1ccccn1)C1CCCN(S(=O)(=O)c2cc(Cl)ccc2Cl)C1 (centres undefined),-14,78,3,-40,98*,99*
CC1CCCC(NC(=O)COC(=O)[C@@H](NC(=O)c2ccccc2Cl)C(C)C)C1C (some centres undefined),-11,-1,-7,5,13,11
Cc1cccc(N/C(=N/S(=O)(=O)c2ccccc2)c2ccccc2)n1,-25,-7,-6,-2,-10,6
CCCCn1c2c(c(=N)c3c1CCC3)CCC2,18,69,25,8,32,17
O=C(CNCc1ccccn1)Nc1ccc([N+](=O)[O-])cc1C(=O)Nc1ccccc1F,-3,17,-9,-4,22,22
CCOC(=O)C1CCN(S(=O)(=O)c2c(Cl)ccc3nonc23)CC1,68*,96*,75*,23,93*,112*
O=C(COC(=O)c1ccc(Cl)c(S(=O)(=O)N2CCCCC2)c1)NC1CCCCC1,22,-7,-1,5,·,4
COc1ccc(N=[N+]([O-])c2ccc(OC)cc2)cc1,-6,-16,62*,-3,-21,-181
O=S(=O)(/N=C(/Nc1cccnc1)c1ccccc1)c1ccc(F)cc1F,3,-15,6,-7,-7,4
CCOC(=O)C(C)(C)N(Cc1ccc(C)cc1)S(=O)(=O)c1ccc(Cl)c([N+](=O)[O-])c1,30,4,60*,1,91*,105*
COc1ccc(CNC(=O)c2nc(S(=O)(=O)Cc3ccccc3)ncc2Cl)cc1,59*,92*,73*,-6,67*,104*
Cc1sc2ncnc(Sc3nnnn3-c3ccc(Cl)cc3)c2c1C,65*,-23,102*,5,73*,88*

# Source: PubChem (several laboratories)
